# Results filed as inconclusive are left out. A call without a number means that no potency is given here. Active and inactive are the calls of the source. The call rests on the fitted dose curve; in most records, active means well fitted inhibition curve with a large enough effect; inconclusive means small, poorly fitted or top-dose-only effect; inactive means flat fitted curve, though single readings scatter.
# Test: P-glycoprotein substrates identified in KB-8-5-11 adenocarcinoma cell line, qHTS therapeutic library screen (AID 1346987); further: nearly all actives have a fitted effect of over 65% in size
# Conditions: KB-8-5-11 (P-gp overexpressing) viability, CellTiter-Glo, 72 h; series mostly up to 44.5 µM
# Method in brief: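 In this qHTS, P-gp-rich KB-8-5-11 cells received library compounds across a concentration range. Viability was quantified by luminescence after 72 h at 37 degree C.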
# Potency means the concentration at half of the fitted maximal effect.
row,Compound,Potency
1,Cc1ccn(-c2ccc(-c3ncco3)cc2)c(=O)c1-c1ccc2nc(N)ncc2c1,inactive
2,Clc1cc(Cl)cc(CNc2ncncc2-c2ccc3c(c2)OCO3)c1,13.2 µM (active)
3,CC=CC(=O)N(CC)c1ccccc1C,inactive
4,CC1CCC(C(=O)N(c2cc(C#CC(C)(C)C)sc2C(=O)O)C2CCC(O)CC2)CC1 (configuration not stated),inactive
5,COc1ccc2c3c1OC1C[C@@H](O)C=C[C@@]31CCN(C)C2 (some centres not stated),inactive
6,COc1ccc(-c2coc3cc(O)ccc3c2=O)cc1,inactive
7,O=c1cc(CN2CCOCC2)occ1OCCCCCSc1ccnc2cc(C(F)(F)F)ccc12,10.3 µM (active)
8,CC#CCn1c(N2CCC[C@@H](N)C2)nc2c1c(=O)n(Cc1nc(C)c3ccccc3n1)c(=O)n2C,inactive
9,Oc1ccc(C2CCN(c3ccnc4ccccc34)CC2)cc1O,inactive
10,O=C(CCc1ccc(O)cc1)c1c(O)cc(O)cc1O[C@@H]1O[C@H](CO)[C@H](O)[C@H](O)[C@H]1O,inactive
11,O=C1c2c(O)cc(O)cc2O[C@H](c2cc(O)c(O)c(O)c2)[C@H]1O,inactive
12,O=C(CCN1CCN(C(=O)OCc2cc(Cl)cc(Cl)c2)CC1)c1ccc2[nH]c(=O)oc2c1,inactive
13,C[C@@H]1CCN(C(=O)CC#N)C[C@H]1N(C)c1ncnc2[nH]ccc12,inactive
14,O=C(O)C(O)Cc1ccc(O)c(O)c1 (configuration not stated),inactive
15,O=c1cc(-c2ccc(O)cc2)oc2cc(O)cc(O)c12,inactive
16,O=c1cc(-c2ccccc2)oc2cc(O)cc(O)c12,inactive
17,COC1CCC(N(C(=O)C2CCC(C)CC2)c2cc(C3=CCCCC3)sc2C(=O)O)CC1 (configuration not stated),inactive
